In all, about 310,000 compounds went through this assay and about 11,000 (3.5%) were called active. Roughly 4% stayed inconclusive and do not appear here. The call rests on the fitted dose curve; in most records, active means well fitted inhibition curve with a large enough effect; inconclusive means small, poorly fitted or top-dose-only effect, or another doubt; inactive means no such curve, though single readings can be large or run the other way. What follows is part of a selection rich in actives, with near analogues and random picks from the rest.
Target: 4'-phosphopantetheinyl transferase ffp (Bacillus subtilis) (UniProt Q9F4F7)
Assay: qHTS Assay for Inhibitors of Bacillus subtilis Sfp phosphopantetheinyl transferase (PPTase);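 further: the enzyme is Sfp with the accession as filed and its product quenches rhodamine fluorescence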;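 on largest response in the series, negative = inhibition: 0% = enzyme reaction without inhibitor and -100% = no enzyme wells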
Conditions: Biochemical Sfp PPTase activity
Procedure, shortened: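 Reaction rates are the 30-min fluorescence difference (ex 525, em 598 nm) in wells containing 15 nM Sfp, 5 uM rhodamine-CoA and 12.5 uM BHQ-2-YbbR at pH 7.6 with 10 mM MgCl2.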
Potency means the concentration at half of the fitted maximal effect.

Row | SMILES | largest response in the series, negative = inhibition | Potency
1 | O=C(N/N=C/c1c[nH]c2ccccc12)c1ccccc1O | 16.9% (inactive) | –
2 | CCC1Sc2ccc(S(=O)(=O)CCC(=O)NCc3cccs3)cc2NC1=O (stereo unspecified) | 20.6% (inactive) | –
3 | Cc1ccc(C(=O)N/C(=C\c2ccc(F)cc2)C(=O)NCCN2CCOCC2)cc1 | 8.47% (inactive) | –
4 | Cc1ccccc1-c1nnc(SCC(=O)NCc2ccc3c(c2)OCO3)n1C | 4.47% (inactive) | –
5 | O=C(COC(=O)CCC(=O)c1cccs1)NCc1ccco1 | – | 35.5 µM (active)
6 | CCCCCCC(O)(CCN1CCCCC1)c1ccccc1 (stereo unspecified) | 9.61% (inactive) | –
7 | NC(=O)c1c(NC(=O)CSc2nnc(-c3ccco3)n2N)sc2c1CCCC2 | – | 5.62 µM (active)
8 | Fc1ccc(Nc2nnns2)cc1 | – | 8.91 µM (active)
9 | CCOc1cc2[nH]c(=S)n(CCN3CCCCC3C)c(=O)c2cc1OCC (stereo unspecified) | -4.39% (inactive) | –
10 | Cc1cccc(Oc2c([N+](=O)[O-])c(=O)n(C)c3ccccc23)c1 | – | 6.31 µM (active)
11 | CCOc1ccc(N/C=C/C(=O)c2cc(OC)c(OC)c(OC)c2)cc1 | -7.21% (inactive) | –
12 | COc1ccc(CNC(=O)c2ccc3oc(C(C)C)nc3c2)cc1 | 2.49% (inactive) | –
13 | CN(C)c1cc(N)c2ccccc2n1 (tested in a mixture with another compound) | – | 56.2 µM (active)
14 | CCc1ccc(S(=O)(=O)N/N=C\c2ccc([N+](=O)[O-])o2)cc1 | – | 56.2 µM (active)
15 | COc1ccc(OC)c(-c2c(=O)n(OCc3ccccc3Br)c3ccccc3[n+]2[O-])c1 | 9.79% (inactive) | –
16 | O=C1CSC(=S)N1c1ccc(O)cc1 | -9.51% (inactive) | –
17 | C[C@H]1Cc2c(COc3ccccc3)nc3c(c2CO1)CN(C(=O)Nc1cccc(C#N)c1)CC3 | 13.6% (inactive) | –
18 | O=C(N/N=C/c1ccccn1)C12CC3CC(CC(C3)C1)C2 | -35% (inactive) | –
19 | COc1ccc(-n2cnnc2SCC(=O)Nc2cccc(S(N)(=O)=O)c2)cc1 | 3.4% (inactive) | –
20 | CC(C)(C)c1ccc(CN2C(=O)c3ccccc3S2(=O)=O)cc1 | -8.95% (inactive) | –
21 | CCc1ccc(CN(C)C(=O)C2CCC(=O)N(Cc3cccc(OC)c3)C2)nc1 (stereo unspecified) | 14.7% (inactive) | –
22 | COc1ccc(-c2cc(=O)oc3cc(OC(C)C(=O)NCC4CCC(C(=O)O)CC4)ccc23)cc1 (stereo unspecified) | 18.5% (inactive) | –
23 | COc1ccc(NC(=O)C2CCC(CNC(=O)[C@@H]3Cc4ccccc4CN3)CC2)cc1 (stereo partly specified) | 7.97% (inactive) | –

Row | SMILES | largest response in the series, negative = inhibition | Potency
24 | C=CCNC(=S)N/N=C/c1ccc(C)s1 | 10% (inactive) | –
25 | COc1ccc2c(CC(=O)N3CCc4cc(OC)c(OC)cc4C3)coc2c1 | 1% (inactive) | –
26 | Cn1sc(=O)c2cc(S(=O)(=O)NC3CC3)ccc21 | – | 11.2 µM (active)
27 | CCCOC(=O)Nc1sc2c(c1C(=O)OCC)CCC2 | – | 14.1 µM (active)
28 | O=S(=O)(NC1CC2CCC1C2)c1ccc(Cl)cc1 (stereo unspecified) | 6.14% (inactive) | –
29 | COc1ccc2nc(SCc3ccccc3)nc(C)c2c1 | -4.22% (inactive) | –
30 | O=c1nc(N/N=C/c2ccco2)cn[nH]1 | – | 31.6 µM (active)
31 | COc1cc(CN2CCC(C(N)=O)CC2)ccc1OCc1ccccc1 | -21.1% (inactive) | –
32 | CCc1ccccc1NC(=O)[C@@H]1CCC(=O)N1C1OC(=O)c2c1ccc(OC)c2OC (stereo partly specified) | 9.06% (inactive) | –
33 | COC(=O)c1ccc(COc2ccc(/C=C/C(=O)c3ccc(OC)c(CSCC(=O)O)c3)cc2OC)cc1 | -20.4% (inactive) | –
34 | C=CCc1c(C)nc2cc(-c3ccccc3)[nH]n2c1=O | 7.41% (inactive) | –
35 | COc1ccc2[nH]c(=O)c(CNc3ccc(C)c(C)c3)cc2c1 | – | 50.1 µM (active)
36 | COC(=O)c1ccc(CSc2ccccc2C)o1 | 17.7% (inactive) | –
37 | Cc1ccc(Nc2ccccc2N)cc1 | -23.1% (inactive) | –
38 | O=C(CN1CCOCC1)N/N=C/c1ccc(-c2ccc(Br)cc2)o1 | -29.3% (inactive) | –
39 | Cc1cc(F)ccc1NC(=S)NCCc1ccccc1 | 0.31% (inactive) | –
40 | CCCCCCCC/C=C\CCCCCCCC(=O)NCC(=O)O | 8.62% (inactive) | –
41 | O=C(N/N=C/c1cc(Cl)cc([N+](=O)[O-])c1O)C(O)(c1ccccc1)c1ccccc1 | -0.479% (inactive) | –
42 | O=C(NCCCO)c1cc2c([nH]c3ccccc32)c(-c2ccc(F)cc2)n1 | -19.4% (inactive) | –
43 | O=C(NCc1ccccc1)C(c1cccnc1)N(C(=O)c1csnn1)c1ccc(F)cc1 (stereo unspecified) | 19.5% (inactive) | –
44 | O=C(c1ccncc1)c1ccc([N+](=O)[O-])cc1 | 13.2% (inactive) | –
45 | OC(COc1ccc2ccccc2c1)CN1CCOCC1 (stereo unspecified) | 11.8% (inactive) | –
46 | CCOC(=O)c1c(NC(=O)Cn2nc(C(F)(F)F)cc2C)sc2c1CCC2 | -2.66% (inactive) | –

Row | SMILES | largest response in the series, negative = inhibition | Potency
47 | CN(C)S(=O)(=O)c1ccc(N2CCCC2)c(C(=O)Nc2cccc(F)c2)c1 | -1.67% (inactive) | –
48 | CCOC(=O)N1CCN(C(c2cccnc2)c2ccc3cccnc3c2O)CC1 (stereo unspecified) | – | 20 µM (active)
49 | O=C(C1CCC1)N1CCN(c2ccccc2)CC1 | 17.5% (inactive) | –
50 | COC(=O)[C@@H]1CC2=CC(=O)CC[C@]2(C)[C@@]23O[C@@H]2C[C@@]2(C)[C@@H](CC[C@@]24CCC(=O)O4)[C@H]13 | 10% (inactive) | –
51 | CCOC(=O)CSc1nc(C)c(Oc2ccc(Cl)cc2Cl)c(=O)[nH]1 | 11.2% (inactive) | –
52 | Cc1ccc(S(=O)(=O)N2CCC(C(=O)NCC3CCCO3)CC2)cc1 (stereo unspecified) | 21.8% (inactive) | –
53 | O=C(Cc1c(Cl)cccc1Cl)NC1CC1 | 11.4% (inactive) | –
54 | Cn1c(SCC(=O)N2CCCc3ccccc32)nc2ccccc2c1=O | 0.535% (inactive) | –
55 | Cc1nc2sc(C(c3ccco3)N3CCOCC3)c(O)n2n1 (stereo unspecified) | -2.77% (inactive) | –
56 | COCCNC(=S)Nc1cc(S(=O)(=O)N2CCOCC2)ccc1N1CCCCC1 | – | 1 µM (active)
57 | O=C(NCc1ccccc1)C(c1ccco1)N(C(=O)c1csnn1)c1ccccc1F (stereo unspecified) | 11.4% (inactive) | –
58 | O=C(Nc1ccccc1)O/N=C1\CCCCC1c1ccc([N+](=O)[O-])cc1[N+](=O)[O-] (stereo unspecified) | -6.23% (inactive) | –
59 | CC(=O)N1CCN(c2ccccc2NC(=S)NC(=O)c2cc3ccccc3o2)CC1 | 7.22% (inactive) | –
60 | COc1ccc(C2CC(c3ccc([N+](=O)[O-])cc3)=NN2C(C)=O)cc1 (stereo unspecified) | 0.697% (inactive) | –
61 | COc1ccccc1-n1c(-c2cc(-c3ccco3)[nH]n2)n[nH]c1=S | – | 50.1 µM (active)
62 | CC(C)Cn1cnc2c1c(=O)n(CC(=O)NN)c(=O)n2Cc1ccccc1 | 10.8% (inactive) | –
63 | Cc1ccc(NC(=O)/C(=C\c2ccccc2)NC(=O)c2ccco2)cc1 | 12.3% (inactive) | –
64 | CCOC(=O)C1(Cc2cccc(OC)c2)CCN(C(C)CC(C)(C)O)CC1 (stereo unspecified) | – | 35.5 µM (active)
65 | COc1ccc(CNC(=O)CN(C(=O)c2csnn2)c2cnc3ccccc3c2)cc1 | 15.4% (inactive) | –
66 | Cc1ccc2nc(N(CCN(C)C)C(=O)C3=COCCO3)sc2c1 | 5.53% (inactive) | –
67 | CCOc1cc(/C=N/O)ccc1OCc1ccccc1F | 2.28% (inactive) | –
68 | CC(O)COc1ccccc1 (stereo unspecified) | 12.6% (inactive) | –
69 | CCc1nn(CCCC(=O)Nc2ccc(C)c(C)c2)c(=O)c2cc3occc3n12 | 5.57% (inactive) | –

Row | SMILES | largest response in the series, negative = inhibition | Potency
70 | CC(C)(C)C(=O)NC(NC(=S)Nc1ccc(S(N)(=O)=O)cc1)C(Cl)(Cl)Cl (stereo unspecified) | 7.73% (inactive) | –
71 | Cc1coc2c1c(C)cc1oc(=O)c(CC(=O)NCC(=O)N[C@H](C(=O)O)C(C)C)c(C)c12 | 1.89% (inactive) | –
72 | CN(C(=O)CCN1C(=O)/C(=C/c2ccccc2F)SC1=S)C1CCS(=O)(=O)C1 (stereo unspecified) | 1.57% (inactive) | –
73 | CC(=O)Nc1ccc(NC(=O)CSc2ncnc3c2cnn3Cc2ccccc2)cc1 | 13.9% (inactive) | –
74 | Cc1cc(Cl)ccc1C(=O)C1CCCN(C(=O)c2nonc2C)C1 (stereo unspecified) | 1.34% (inactive) | –
75 | COc1ccc(N(CC(=O)NCC2CCCO2)C(=O)CCC(=O)Nc2nccs2)c(OC)c1 (stereo unspecified) | 26.6% (inactive) | –
76 | Cc1ccc(S(=O)(=O)N(CC(O)CN2C(=O)NC(C)(C)C2=O)c2cccc([N+](=O)[O-])c2)cc1 (stereo unspecified) | 5.58% (inactive) | –
77 | O=C(C[n+]1cc(Br)cc2ccccc21)c1ccc(F)cc1 | 4.07% (inactive) | –
78 | O=C1Nc2cc(C(=O)N3CCN(c4ccc(F)cc4)CC3)ccc2NC1CSCc1cccc(F)c1 (stereo unspecified) | – | 44.7 µM (active)
79 | Cc1cccc(N=C2NN=C(c3c[nH]c4ccccc34)CS2)c1 | -49.9% (inactive) | –
80 | Cc1cc(-c2ccc(S(=O)(=O)N3CCc4ccccc4C3)s2)on1 | 12.5% (inactive) | –
81 | COC(=O)C1=C(C(=O)OC)[C@@H]2N(C)c3ccccc3[C@@]23C[C@@H](C(=O)OC)N(S(=O)(=O)c2ccc(Br)cc2)C3=N1 | 14% (inactive) | –
82 | Clc1ccccc1CSc1nnc(-c2ccco2)c(-c2ccco2)n1 | – | 20 µM (active)
83 | CCN1C(=O)/C(=c2\s/c(=C3\Sc4ccccc4N3C)c(=O)n2C)N(C)C1=S | 1.11% (inactive) | –
84 | C=CCn1c(SCc2c(C)noc2C)nc2sc3c(c2c1=O)CCC(C)C3 (stereo unspecified) | -23.8% (inactive) | –
85 | Cc1nc2ccccc2c(=O)n1Cc1ccc([N+](=O)[O-])cc1 | -0.474% (inactive) | –
86 | N#CC1=C(N)Oc2[nH]c(=S)[nH]c(=O)c2C12C(=O)Nc1ccccc12 (stereo unspecified) | – | 39.8 µM (active)
87 | CCN(CC)C(=O)CN(c1cccc([N+](=O)[O-])c1)S(=O)(=O)c1ccccc1 | 19.8% (inactive) | –
88 | CCCCCCC(=O)N(O)C1CC(=O)N(c2ccccc2)C1=O (stereo unspecified) | – | 7.08 µM (active)
89 | COc1cc(NC(=O)NCC2CCN(Cc3ccc(C)cc3)CC2)cc(OC)c1OC | 4.55% (inactive) | –
90 | O=S(=O)(NC1CC1)c1ccc(F)c(F)c1 | 16.5% (inactive) | –
91 | CCCCN=C1N/C(=C\c2ccco2)C(=O)N1c1ccccc1 | – | 56.2 µM (active)
